The supplement of paper PMC11417369
Over roughly 25,000 sequences, “ln(normalized median fluorescence intensity)” has its median near 6.7; the highest 2% begin near 10. For the sample, the highest values were picked, then their nearest neighbours and some sequences at random.

Each sequence was assayed on PfHDP1 homeodomain (GST-tagged) (assay: gcPBM binding intensity (ln(normalized median fluorescence intensity)); higher = stronger DNA binding).
Outline: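 DNA-binding domains from P. falciparum, fused to GST and produced in E. coli, were put on an Agilent 4 × 180k double-stranded probe array for 1 h in 1× PBS holding 1% milk, 0.2 mg/ml BSA, 0.5% salmon testes DNA and 0.03% Triton X-100. Probes were primer-extended, 36 bp long and drawn from intergenic genomic regions, with negative controls included. After Alexa488 anti-GST antibody detection and a 488 nm scan, binding intensity was set as the highest Masliner-normalised natural-log median intensity across replicate spots of either probe orientation.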
In the case of “AGAGAGATGACAAAAAGATGAATAACGTTAAGGGAT [XGTACX_negctrl_site120]”, the “gcPBM binding intensity (ln)” value is reported as 7.4.
With “AAAAAAAAAAAAAAAAGTACAAAAATATATATGCAT [XGTACX_site8392]” the “gcPBM binding intensity (ln)” value was 6.48.
“TTTTTTTTTCTGTATACACACAAAATTTATTTTTTA [CACACA_site2873]” was tested, and the “gcPBM binding intensity (ln)” value was 6.68.
“ATTTTATTTATATACACACACATATATATATTATAT [CACACA_site822]” was tested, and the “gcPBM binding intensity (ln)” value was 7.09.
In the case of “AATATTAACAATCGCACACATATTATTTTTCCAAAA [CACACA_site4982]”, the “gcPBM binding intensity (ln)” value is reported as 7.13.
With “GAGATTTATTTATGTGCACACTAGAACAATTGGATC [CACACA_site2090]” the “gcPBM binding intensity (ln)” value was 10.5.
For “TATACATATGTATGCACACATACATACACATAGAAT [CACACA_site3480]”, the “gcPBM binding intensity (ln)” value was 9.51.
In the case of “ATCGCGAAGTAGCATTCACACACAGCAAAATATATA [CACACA_site9162]”, the “gcPBM binding intensity (ln)” value is reported as 6.65.
“TAGAAGCATCATTTTACACACATGCAAATGTAAACT [CACACA_site6973]” was tested, and the “gcPBM binding intensity (ln)” value was 6.66.
“TATGAATATTGCATGTGTACCTATTATCCTTTTAAA [XGTACX_site4311]” was tested, and the “gcPBM binding intensity (ln)” value was 6.95.
“TTATATTTTCAGAATAGTACACATATATACATATAT [XGTACX_site2519]” was tested, and the “gcPBM binding intensity (ln)” value was 6.46.
“ATTTTTTTATTTTGTGCACACACATAAAAATATATA [CACACA_site762]” was tested, and the “gcPBM binding intensity (ln)” value was 11.4.
With “TATATATATATATGTACACACATCAATCATATTAAC [CACACA_site1946]” the “gcPBM binding intensity (ln)” value was 9.26.
For “TTTCAATGTGACACGTGTCCGTAAAATTACATAATT [XGTACX_site7073]”, the “gcPBM binding intensity (ln)” value was 6.61.
For “TATATATCAAAAATATGTACACAGAAATATATATTA [XGTACX_site6997]”, the “gcPBM binding intensity (ln)” value was 6.96.
In the case of “TATATATATATATATATTAATAATTAATATAAAAGA [XGTACX_negctrl_site32]”, the “gcPBM binding intensity (ln)” value is reported as 9.
With “AGACTATCATTTTTTTAACACACAAAAAAAATAAAA [CACACA_site9173]” the “gcPBM binding intensity (ln)” value was 6.35.
In the case of “ATATATTTTTTAAACACACACATAAATATTTGTGTA [CACACA_site2879]”, the “gcPBM binding intensity (ln)” value is reported as 6.8.
“TTAATATAACTTTTTGCACACTTAATTTTTTTTTTT [CACACA_site3364]” was tested, and the “gcPBM binding intensity (ln)” value was 10.2.
With “TTATGTTGTAAATGCACACATACATATACGCAGTTT [CACACA_site3015]” the “gcPBM binding intensity (ln)” value was 9.92.
For “TATACCAGTTTTAAAAGTACTTGTGCATAAAAAATA [XGTACX_site4794]”, the “gcPBM binding intensity (ln)” value was 11.
“GCACACATATAATTAAACATATATTTGTATTATTTT [GTGCAC_negctrl_site327]” was tested, and the “gcPBM binding intensity (ln)” value was 6.5.
In the case of “TGTGCTCAAAATTATGCACACACCTAAAATTAATTT [CACACA_site8950]”, the “gcPBM binding intensity (ln)” value is reported as 10.7.
“GAAAGAAATAAAGGTGGTACATAAATAAAAACTAAG [XGTACX_site4826]” was tested, and the “gcPBM binding intensity (ln)” value was 6.97.
In the case of “AATTATTTACCCTATACACACAAAACAGACTAAAAA [CACACA_site6688]”, the “gcPBM binding intensity (ln)” value is reported as 6.76.
